Experimental data from PubChem BioAssay AID687001 (Broad Institute, 2013).
Results with a measured potency or affinity are listed apart.

Molecular target: Protein S100-A4 (Homo sapiens) (UniProt P26447)
Test: human S100A4 peptide interaction inhibition curves – biochemical, fluorescence polarization, cherry-picked hits, dose response (AID 687001);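 also: 0% = DMSO neutral control wells and -100% = TFP positive control wells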
Details: FP, S100A4/TAMRA-myosin IIA peptide binding; series mostly up to 11 µM; activity change, negative = inhibition: at the top concentration;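 active = signal-lowering compounds whose fitted half-maximal concentration is at or below twice the top tested dose in every run; inconclusive = runs disagree, flat 30 to 70% inhibition, or poor curve fit; inactive = the rest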

Protein S100-A4 (Homo sapiens), sequence (P26447 whole entry, looked up): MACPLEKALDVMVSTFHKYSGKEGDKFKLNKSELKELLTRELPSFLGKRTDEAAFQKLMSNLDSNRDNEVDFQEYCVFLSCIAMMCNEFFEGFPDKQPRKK

Activity change, negative = inhibition, inactive:
CCCN1CCN(CCCNC(=O)C(CC)n2nc(C)c3sc4ccccc4c3c2=O)CC1 (stereo unspecified) 5.91%
CN(C)CCCN(C(=O)c1ccc(S(=O)(=O)N2CCCCCC2)cc1)c1nc2cc3c(cc2s1)OCO3 -0.688%
COc1ccc(S(=O)(=O)Nc2ccc3c(c2)C(=O)N([C@@H](C)CO)C[C@@H](C)[C@H](CN(C)C(=O)Nc2ccccc2)OCCCC[C@@H](C)O3)cc1 51.9%
Cc1noc(C)c1S(=O)(=O)N(C)C[C@@H]1Oc2ccc(NC(=O)C3CC3)cc2CC(=O)N([C@@H](C)CO)C[C@H]1C 8.79%
COc1ccc(Cl)cc1S(=O)(=O)n1ccnc1 -1.32%
Cc1cccn2c(=O)c3cc(C(=O)NC4CCCCCC4)sc3nc12 2.25%
O=C(C1CCCC1)N1CCCCN2[C@H](CO)[C@@H](c3ccc(C#CC4(O)CCCC4)cc3)[C@H]2C1 2.41%
COc1ccc(CN(C)C[C@H]2Oc3c(NC(=O)Nc4ccccc4)cccc3C(=O)N([C@@H](C)CO)C[C@@H]2C)cc1 -1.55%
Cc1noc(C)c1NC(=O)N(C)C[C@H]1Oc2c(NC(=O)CCCCCC(=O)Nc3ccccc3N)cccc2C(=O)N([C@@H](C)CO)C[C@H]1C 7.49%
Cc1cc(C)c(NC(=O)CS(=O)CC(=O)NCCN2CCCCCC2)c(C)c1 (stereo unspecified) 2.36%
CC(C)C(=O)Nc1ccc2c(c1)C(=O)N(C)[C@H]1CC[C@H](CC(=O)Nc3cccc(F)c3)O[C@@H]1CO2 -3.5%
CCN1C(=O)[C@H]2[C@@H](c3ccc(-c4ccc5c(c4)OCO5)c(OC)c3)N[C@@](C)(C(=O)OC)[C@H]2C1=O -4.5%
O=C(C[C@@H]1C=C[C@@H](NS(=O)(=O)c2cccc(F)c2)[C@@H](CO)O1)NCc1ccc2c(c1)OCO2 1.68%
CCCNC(=O)N1C[C@H](O)COC[C@@H]2O[C@@H](CC(=O)NCCCN3CCOCC3)CC[C@H]21 -0.017%
Cc1cc(C)n2nc(Sc3ncccc3[N+](=O)[O-])nc2n1 0.509%
C=C[C@@H]1c2ccccc2N(S(=O)(=O)c2ccc(C)cc2)[C@H](c2ccccc2C(F)(F)F)C1(C#N)C#N -0.594%
S=c1[nH]c(-c2ccccc2)cn1-c1ccccc1 -5.04%
CC(C)C[C@H]1CN(CCCC[C@@H]2CNC(=O)C(=O)N2Cc2ccccc2)C(=O)C(=O)N1Cc1ccccc1 -0.618%
C[C@@H]1CCCCO[C@@H](CN(C)S(=O)(=O)c2cn(C)cn2)[C@@H](C)CN([C@H](C)CO)C(=O)c2cc(NS(=O)(=O)c3ccc(Cl)cc3)ccc2O1 5.4%
Cc1ccc(C)c(N2CCN(S(=O)(=O)c3c(C)[nH]c(C)c3C(=O)N3CCCCC3)CC2)c1 -3.83%
C[C@@H]1CN([C@H](C)CO)S(=O)(=O)c2ccc(-c3cccnc3)cc2O[C@@H]1CN(C)C(=O)CC1CC1 2.97%
CC(OCCN(C)C)C(=O)C12CC3CC(CC(C3)C1)C2 (stereo unspecified) -2.31%
CSc1cccc(NC(=O)C2CCN(S(=O)(=O)c3ccc4c(c3)NC(=O)CO4)CC2)c1 4.28%
COc1ccc2c(c1OC)C(=O)N1N=C(c3ccc(Cl)cc3)CC21 (stereo unspecified) 0.647%
CO[C@H]1CN(C)C(=O)c2cc(NC(=O)Nc3ccc(C(F)(F)F)cc3)ccc2OC[C@H](C)NC[C@H]1C 2.47%
CC(C)NC(=O)c1ccc(COc2cc(Cl)ccc2Cl)o1 1.71%
C[C@@H]1CCCCO[C@H](CN(C)S(=O)(=O)c2cccs2)[C@@H](C)CN([C@@H](C)CO)C(=O)c2cc(NS(=O)(=O)c3cccs3)ccc2O1 49.8%
C[C@@H]1CN([C@H](C)CO)S(=O)(=O)c2ccc(C#C[C@@H](C)O)cc2O[C@@H]1CN(C)C(=O)C1CC1 3.2%
COc1ccccc1CCNC(=O)C(=O)NCCC1CCCCN1S(=O)(=O)c1ccccc1 (stereo unspecified) -0.528%
CC(C)NC(=O)COc1coc(CN2CCN(c3ccccc3)CC2)cc1=O -3.46%
CC(=O)N(C)C[C@@H]1Oc2cc(C#CCC(C)C)ccc2S(=O)(=O)N([C@H](C)CO)C[C@@H]1C -2.48%
O=C1CC(C(=O)N2CCN(c3ccccn3)CC2)CN1Cc1ccccc1Cl (stereo unspecified) -1.18%
CO[C@@H]1CC[C@H]2CCOc3c(C#N)cccc3C(=O)N(C)C[C@H](C)C(=O)N(C)C[C@H]1O2 -3.09%
COc1ccc(C(CNC(=O)C(=O)Nc2ccc3c(c2)OCCO3)N2CCN(C)CC2)cc1 (stereo unspecified) 0.731%
Cc1cc(=O)n2nc(N3CCC(C(=O)NCc4ccccc4)CC3)sc2n1 13.9%
COc1ccc(S(=O)(=O)N(C)C[C@@H]2OCCCC[C@@H](C)Oc3ccc(NC(=O)Nc4ccc(C(F)(F)F)cc4)cc3C(=O)N([C@H](C)CO)C[C@@H]2C)cc1 3.23% [at 10 µM]
